PubChem BioAssay (NCI)
Compounds without any hit were thinned out: in the full panel of roughly 79,000, 15% have a hit. Values without a mark were called inactive. Activity calls are given as the source filed them. Cut-off read from the data, not from the text of the source: active = growth inhibition above about 70%; inactive = the rest.

Experiments:
[1] = NCI Yeast Anticancer Drug Screen. Data for the rad50 strain (AID 155);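 note: 0% = growth of vehicle-only cultures of the same strain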; details: S. cerevisiae rad50 strain growth inhibition, active compounds read high
Procedure, shortened: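 Genetically altered yeast (DNA repair pathway); compound treatment; growth inhibition vs vehicle ctrl.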

[2] = NCI Yeast Anticancer Drug Screen. Data for the mec2-1 strain (AID 157); details: S. cerevisiae mec2-1 strain, active compounds read high
Procedure, shortened: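 Yeast mec2-1 mutant treated with compound. Readout: growth inhibition vs vehicle controls.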

[3] = NCI Yeast Anticancer Drug Screen. Data for the sgs1 mgt1 strain (AID 161);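 note: 0% = growth of cultures given vehicle only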; details: S. cerevisiae sgs1 mgt1 strain, active compounds read high
Procedure, shortened: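 Mutant yeast exposed to compound; growth scored against vehicle-only wells.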

[4] = NCI Yeast Anticancer Drug Screen. Data for the cln2 rad14 strain (AID 165);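 note: 0% = growth equal to vehicle treated cultures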; details: S. cerevisiae cln2 rad14 strain, active compounds read high
Procedure, shortened: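 cln2 rad14 yeast strain; compound exposure; growth inhibition read vs vehicle controls.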

[5] = NCI Yeast Anticancer Drug Screen. Data for the bub3 strain (AID 167); details: S. cerevisiae bub3 mutant strain, active compounds read high
Procedure, shortened: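 Yeast carrying a defined mutation is treated with each compound, and growth is compared with that of vehicle-exposed cells to give inhibition.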

[6] = NCI Yeast Anticancer Drug Screen. Data for the mlh1 rad18 strain (AID 175); details: S. cerevisiae mlh1 rad18 strain growth inhibition, active compounds read high
Procedure, shortened: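 Yeast w/ defined DNA-repair lesions; compound exposure; growth vs vehicle controls → % inhibition.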

[7] = at 5.0 µM (retest, dose inferred, filed as 0.5)
[8] = at 50.0 µM (retest, dose inferred, filed as 5.0)

Row | SMILES | growth inhibition [1, 7] [%] | growth inhibition [1, 8] | growth inhibition ([1]; at 50.0 µM) | growth inhibition [2, 7] [%] | growth inhibition [2, 8] | growth inhibition ([2]; at 50.0 µM) | growth inhibition [3, 7] [%] | growth inhibition [3, 8] | growth inhibition ([3]; at 50.0 µM) | growth inhibition [4, 7] | growth inhibition [4, 8] | growth inhibition ([4]; at 50.0 µM) | growth inhibition [5, 7] [%] | growth inhibition [5, 8] | growth inhibition ([5]; at 50.0 µM) | growth inhibition [6, 7] [%] | growth inhibition [6, 8] | growth inhibition ([6]; at 50.0 µM)
1 | COc1ccc2c(C)cc(N/N=C/c3ccc(OC)c4ccccc34)nc2c1 | 27 | 98% (active) | 89.7% (active) | 51 | 99% (active) | 36.8% | 66 | 99% (active) | 91% (active) | 0% | 99% (active) | 35.5% | 9 | 99% (active) | 52% | 42 | 98% (active) | 39.9%
2 | CCOC(=O)C(CO)c1nc2c([nH]c1=O)c(=O)n(C)c(=O)n2C (configuration not stated) | 5 | 18% | 29.9% | 14 | 17% | 43.5% | 33 | 60% | 50.5% | -4% | 5% | -2.95% | 6 | 39% | 52.9% | 17 | 18% | 83.5% (active)
3 | Cn1cnc([N+](=O)[O-])c1Sc1nc2cccnc2s1 | 45 | 80% (active) | 79.5% (active) | 34 | 77% (active) | 77.1% (active) | 40 | 59% | 67.8% | 29% | 44% | 52% | 38 | 68% | 71.8% (active) | 54 | 90% (active) | 75.6% (active)
4 | O=C1C2=Cc3ccccc3CCN2c2ccccc21 | 4 | 4% | 88.3% (active) | -6 | -6% | 90.7% (active) | 1 | 1% | 89.8% (active) | -8% | -8% | 86.2% (active) | 2 | 2% | 89.8% (active) | 2 | 2% | 83.1% (active)
5 | O=C1CCC(=O)c2c1c(O)c1ccncc1c2O | 18 | 99% (active) | 98.1% (active) | 26 | 99% (active) | 99.3% (active) | 31 | 99% (active) | 99.2% (active) | 11% | 99% (active) | 98.5% (active) | 16 | 99% (active) | 99.2% (active) | 41 | 99% (active) | 99% (active)
6 | O=c1cc(-c2ccccc2)[nH]c2ccc(N3CCCC3)cc12 | 17 | 26% | -26.8% | 7 | 9% | -4.35% | 13 | 13% | -29.9% | 0% | 7% | 7.25% | 14 | 6% | -8.65% | 11 | 5% | 0.5%
7 | CCCCc1ccc2nc(C)cc(N/N=C/c3ccc4c(c3)OCO4)c2c1 | 9 | 20% | 66.7% | 1 | 19% | 22% | 15 | 31% | 73.5% (active) | -3% | 2% | 15.9% | -4 | 1% | 6.6% | 9 | 35% | 29.8%
8 | Nc1ccc(/C=C/c2ccccc2)cc1 | 3 | 61% | 87.5% (active) | -9 | 33% | 80.3% (active) | -2 | 47% | 81.5% (active) | -10% | 45% | 82.8% (active) | -2 | 44% | 95.5% (active) | 3 | 73% (active) | 94% (active)
9 | CCC(C(=O)C(C)C(O)C(C)CCc1ccc(C)c(O)c1C(=O)O)C1OC(CC)(C2CCC(O)(CC)C(C)O2)CC1C (configuration not stated) | 28 | 96% (active) | 88.2% (active) | 56 | 98% (active) | 90.7% (active) | 40 | 97% (active) | 90% (active) | 73% (active) | 98% (active) | 89.2% (active) | 64 | 98% (active) | 88.7% (active) | 28 | 97% (active) | 88.2% (active)
10 | O=C(CC(=O)c1ccccc1)CC1(O)CCCCC1 | 22 | 42% | 61.1% | 2 | 16% | 78.9% (active) | 4 | 34% | 79.9% (active) | -9% | 14% | 50.4% | 15 | 86% (active) | 96% (active) | 6 | 29% | 89.1% (active)
11 | O=C1C(c2ccccc2)=S=C2C=CC=CN12 | 2 | 67% | 85.2% (active) | -1 | 41% | 41.1% | 2 | 79% (active) | 16.8% | -1% | 17% | -0.75% | -4 | 72% (active) | 41.5% | 19 | 95% (active) | 79.3% (active)
12 | OCC(CO)C1c2cccc3ccc4cccc1c4c23 | 0 | 30% | 64.5% | -3 | 24% | 17.8% | -2 | 46% | 85.7% (active) | -6% | 37% | 67.3% | 13 | 42% | 53.5% | -4 | 49% | 81.4% (active)
13 | CCCCc1c2c(nc3c1CCc1cc4cc5c(nc4nc1-3)-c1nc3c(c(CCCC)c1CC5)CCC/C3=N/OC)/C(=N\OC)CCC2 | 0 | 76% (active) | 94.2% (active) | 2 | 94% (active) | 96% (active) | -4 | 90% (active) | 95.8% (active) | -22% | 93% (active) | 95.3% (active) | -5 | 90% (active) | 95.9% (active) | -11 | 93% (active) | 95.7% (active)
14 | CC(C)/C(Cl)=N\OC(=O)Nc1ccc(S(N)(=O)=O)cc1 | 15 | 30% | 12.7% | 26 | 28% | 18.8% | 2 | -23% | 68% | 21% | 33% | 45% | 7 | 26% | 77.2% (active) | 22 | 38% | -38.8%
15 | O=[N+]([O-])c1ccc(NCc2ccccc2)c([N+](=O)[O-])c1 | -8 | 69% | 14.6% | -16 | 55% | 31.1% | 4 | 72% (active) | 60.6% | -10% | 62% | -166% | 19 | 86% (active) | 72.7% (active) | -2 | 80% (active) | 68%
16 | Cc1ccc(N=C(N)NN=C(c2ccc(Cl)cc2)c2ccc(Cl)cc2)cc1 | 10 | 67% | 65.7% | 4 | 38% | 98.5% (active) | 7 | 35% | 57.6% | 8% | 22% | 98% (active) | 6 | 24% | 97.2% (active) | 5 | 38% | 50.3%
17 | N#CC1C=C(Cl)c2ccc(Cl)cc2N1C(=O)c1ccccc1 (configuration not stated) | 2 | 96% (active) | 98.8% (active) | 17 | 99% (active) | 99.2% (active) | 3 | 99% (active) | 99.3% (active) | 2% | 99% (active) | 99.4% (active) | 0 | 98% (active) | 98.3% (active) | 23 | 99% (active) | 99.2% (active)
18 | CCOC(=O)/C(=C/c1ccccn1)C(=O)c1ccccc1 | 19 | 85% (active) | 85.8% (active) | 18 | 93% (active) | 85.7% (active) | 17 | 85% (active) | 84.8% (active) | 39% | 85% (active) | 76.7% (active) | 67 | 96% (active) | 88.7% (active) | 53 | 94% (active) | 79.6% (active)
19 | C/C(Cl)=N\OC(=O)Nc1ccc(C)cc1 | 4 | 99% (active) | 55.6% | -2 | 99% (active) | 79.5% (active) | -26 | 91% (active) | 74.5% (active) | 4% | 86% (active) | 53.6% | 11 | 98% (active) | 74% (active) | -3 | 96% (active) | 60.4%
